# Measurements taken from the supplement of paper PMC10646978.
# ± gives the standard deviation.
# System: RAW-Dual (murine macrophage reporter line)
# Experiment: NF-kB reporter (SEAP) activity fold change vs agonist alone; higher = enhanced NF-kB activity
# Conditions: modulator concentration 10 µM; agonist: CpG ODN 1826 0.5 ug/mL
# Method in brief: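 RAW-Dual murine macrophage reporter cells were plated at 50 000 per well in 384-well plates, pin-transferred compound to 10 μM final, and pre-incubated for 1 hour at 37 °C before a PRR agonist was added and the cells incubated overnight. NF-κB activity was read from supernatant SEAP with QUANTI-Blue at 620 nm absorbance, and IRF activity from Lucia luciferase with QUANTI-Luc by luminescence. Each signal was expressed as fold change by dividing by the mean agonist-only control on the same plate. Two replicate plates were averaged, with errors obtained by propagation.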
row,SMILES,NF-kB reporter
1,Cl.Fc1ccc(C2CCNCC2COc2ccc3c(c2)OCO3)cc1 (stereo not given),0.829 ± 0.23
2,O=C(O[C@@H]1C[C@@H]2C[C@@H]3C[C@H](C1)N2CC3=O)c1c[nH]c2ccccc12 [Prestw-1510],0.575 ± 0.048
3,Cc1ccc(S(=O)(=O)NC(=O)NN2CC3CCCC3C2)cc1 (stereo not given),1.22 ± 0.17
4,Cl.O[C@@H](c1cc(C(F)(F)F)nc2c(C(F)(F)F)cccc12)[C@H]1CCCCN1,0.671 ± 0.091
5,COc1ccc(N2C(=O)C(=Cc3ccc([N+](=O)[O-])s3)SC2=S)cc1,0.879 ± 0.17
6,N=C(N)Nc1ccc(Cl)cc1,1.02 ± 0.1
7,O=C(O)c1ccc(NCn2nnc3ccccc32)cc1,1.05 ± 0.1
8,Cc1ccc(C=C2Oc3c(ccc(O)c3CN3CCN(CCO)CC3)C2=O)cc1,1.12 ± 0.086
9,Clc1cccc(OCCCOc2cccc3cccnc23)c1,0.586 ± 0.046
10,COc1ccc2c(C)nc(Nc3nc(C)cc(-c4ccccc4)n3)nc2c1,0.791 ± 0.079
11,CC12CC3(C)CC(C)(C1)CC(C(=O)NC(C)(C)CO)(C2)C3,0.866 ± 0.067
12,c1ccc(CN2CCN(c3cc(-c4cccnc4)n[nH]3)CC2)cc1,0.805 ± 0.043
13,CC(O)(CNC(=O)CSc1ccc(F)cc1)c1ccc(-c2ccccc2)cc1 (stereo not given),1.02 ± 0.067
14,CCC(=O)Nc1ccc(S(=O)(=O)NCC2CCN(c3ncc(F)cn3)CC2)c(C)c1,1.06 ± 0.096
15,Cc1cc(C)n(CCC(=O)N2CCc3nc4ccc(F)cn4c(=O)c3C2)n1,1.02 ± 0.051
16,Cc1ccc(C2C=C(c3ccccc3)Nc3ncnn32)cc1 (stereo not given),0.956 ± 0.089
17,Nc1nc(=O)n([C@@H]2CS[C@H](CO)O2)cc1F,1.59 ± 0.24
18,COc1cc(C(=O)O)ccc1NC(=O)[C@@H]1N[C@@H](CC(C)(C)C)[C@](C#N)(c2ccc(Cl)cc2F)[C@H]1c1cccc(Cl)c1F,0.35 ± 0.03
19,CC(=O)N1CCN=C1SCc1cccc(C(F)(F)F)c1,0.767 ± 0.06
20,Cc1ccc(-n2c(C)cc(C=NNC(=O)CN3CCOCC3)c2C)c(C)c1,0.928 ± 0.084

row,SMILES,NF-kB reporter
1,N#Cc1cc(OC2CCSC2)nc2ccccc12 (stereo not given),1.04 ± 0.067
2,CCCCC1=NC2(CCCC2)C(=O)N1Cc1ccc(-c2ccccc2-c2nnn[nH]2)cc1 [Prestw-1736],1.21 ± 0.29
3,O=c1[nH]c(=O)n([C@H]2C[C@H](O)[C@@H](CO)O2)cc1I,1.11 ± 0.15
4,COc1cc2c(cc1OC)C1Cc3ccc(OC)c(OC)c3CN1CC2 (stereo not given),0.932 ± 0.24
5,O=C(O)C=Cc1ccc(S(=O)(=O)NCc2cccnc2)cc1,0.751 ± 0.077
6,COc1ccc(CNC2CCCc3ccccc32)c(OC)c1C (stereo not given),0.166 ± 0.016
7,Cc1ccc(-n2nc(C(C)(C)C)cc2NC(=O)NCc2cc(F)ccc2Oc2ccc3c(cnn3CCO)c2)cc1,0.878 ± 0.046
8,C1=C(c2ccccc2)Nc2nnnn2C1c1ccccc1 (stereo not given),0.951 ± 0.076
9,CNc1ccc([N+](=O)[O-])cc1-n1cnc(-c2ccc([N+](=O)[O-])cc2)c1,0.853 ± 0.068
10,CC(C)(C(=O)O)c1ccc(C(O)CCCN2CCC(C(O)(c3ccccc3)c3ccccc3)CC2)cc1.Cl (stereo not given),1.47 ± 0.22
11,CN1CCN(C(=O)CN2C(=O)c3cccc4cccc(c34)C2=O)CC1,0.881 ± 0.082
12,Cc1cn([C@H]2C=C[C@@H](CO)O2)c(=O)[nH]c1=O [Prestw-1279],1.13 ± 0.11
13,CC1(C)CC(=O)c2sc(NC(=O)c3ccccc3)nc2C1,1.05 ± 0.078
14,COC(=O)C1=CN(C2CC2)C=C(C(=O)OC)C1c1ccccc1Cl,1.12 ± 0.1
15,CC1CC(C)CN(S(=O)(=O)CCCOc2ccc3c(c2)OCO3)C1 (stereo not given),1.05 ± 0.06
16,NC(=O)c1cn(Cc2c(F)cccc2F)nn1,1.01 ± 0.075
17,CCOC(=O)c1sc(NN=Cc2cccc(Cl)c2)nc1C,1.04 ± 0.12
18,COc1cc2c(Oc3ccc4[nH]c(C)cc4c3F)ncnc2cc1OCCCN1CCCC1,0.607 ± 0.097
19,CCCc1nn(C)c2c(=O)[nH]c(-c3cc(S(=O)(=O)N4CCN(C)CC4)ccc3OCC)nc12,0.951 ± 0.23
20,CC(C(=O)O)c1ccc(C(=O)c2cccs2)cc1 (stereo not given),1.17 ± 0.17

# Same assay, conditions: modulator concentration 10 µM; agonist: LPS 0.1 ug/mL
row,SMILES,NF-kB reporter
1,Cl.Fc1ccc(C2CCNCC2COc2ccc3c(c2)OCO3)cc1 (stereo not given),0.938 ± 0.089
2,O=C(O[C@@H]1C[C@@H]2C[C@@H]3C[C@H](C1)N2CC3=O)c1c[nH]c2ccccc12 [Prestw-1510],0.718 ± 0.056
3,Cc1ccc(S(=O)(=O)NC(=O)NN2CC3CCCC3C2)cc1 (stereo not given),1.17 ± 0.48
4,Cl.O[C@@H](c1cc(C(F)(F)F)nc2c(C(F)(F)F)cccc12)[C@H]1CCCCN1,0.59 ± 0.044
5,COc1ccc(N2C(=O)C(=Cc3ccc([N+](=O)[O-])s3)SC2=S)cc1,1.55 ± 0.14
6,N=C(N)Nc1ccc(Cl)cc1,1.05 ± 0.067
7,O=C(O)c1ccc(NCn2nnc3ccccc32)cc1,0.928 ± 0.12
8,Cc1ccc(C=C2Oc3c(ccc(O)c3CN3CCN(CCO)CC3)C2=O)cc1,1.01 ± 0.13
9,Clc1cccc(OCCCOc2cccc3cccnc23)c1,1.13 ± 0.091
10,COc1ccc2c(C)nc(Nc3nc(C)cc(-c4ccccc4)n3)nc2c1,0.879 ± 0.065
11,CC12CC3(C)CC(C)(C1)CC(C(=O)NC(C)(C)CO)(C2)C3,0.867 ± 0.097
12,c1ccc(CN2CCN(c3cc(-c4cccnc4)n[nH]3)CC2)cc1,1.06 ± 0.096
13,CC(O)(CNC(=O)CSc1ccc(F)cc1)c1ccc(-c2ccccc2)cc1 (stereo not given),0.973 ± 0.092
14,CCC(=O)Nc1ccc(S(=O)(=O)NCC2CCN(c3ncc(F)cn3)CC2)c(C)c1,1.2 ± 0.096
15,Cc1cc(C)n(CCC(=O)N2CCc3nc4ccc(F)cn4c(=O)c3C2)n1,0.938 ± 0.098
16,Cc1ccc(C2C=C(c3ccccc3)Nc3ncnn32)cc1 (stereo not given),1.07 ± 0.12
17,Nc1nc(=O)n([C@@H]2CS[C@H](CO)O2)cc1F,1.3 ± 0.46
18,COc1cc(C(=O)O)ccc1NC(=O)[C@@H]1N[C@@H](CC(C)(C)C)[C@](C#N)(c2ccc(Cl)cc2F)[C@H]1c1cccc(Cl)c1F,0.513 ± 0.052
19,CC(=O)N1CCN=C1SCc1cccc(C(F)(F)F)c1,0.698 ± 0.059
20,Cc1ccc(-n2c(C)cc(C=NNC(=O)CN3CCOCC3)c2C)c(C)c1,1.11 ± 0.1

row,SMILES,NF-kB reporter
1,N#Cc1cc(OC2CCSC2)nc2ccccc12 (stereo not given),1.05 ± 0.095
2,CCCCC1=NC2(CCCC2)C(=O)N1Cc1ccc(-c2ccccc2-c2nnn[nH]2)cc1 [Prestw-1736],0.96 ± 0.057
3,O=c1[nH]c(=O)n([C@H]2C[C@H](O)[C@@H](CO)O2)cc1I,0.928 ± 0.058
4,COc1cc2c(cc1OC)C1Cc3ccc(OC)c(OC)c3CN1CC2 (stereo not given),0.87 ± 0.044
5,O=C(O)C=Cc1ccc(S(=O)(=O)NCc2cccnc2)cc1,0.82 ± 0.049
6,COc1ccc(CNC2CCCc3ccccc32)c(OC)c1C (stereo not given),0.504 ± 0.058
7,Cc1ccc(-n2nc(C(C)(C)C)cc2NC(=O)NCc2cc(F)ccc2Oc2ccc3c(cnn3CCO)c2)cc1,0.942 ± 0.15
8,C1=C(c2ccccc2)Nc2nnnn2C1c1ccccc1 (stereo not given),0.945 ± 0.077
9,CNc1ccc([N+](=O)[O-])cc1-n1cnc(-c2ccc([N+](=O)[O-])cc2)c1,0.807 ± 0.038
10,CC(C)(C(=O)O)c1ccc(C(O)CCCN2CCC(C(O)(c3ccccc3)c3ccccc3)CC2)cc1.Cl (stereo not given),1.28 ± 0.39
11,CN1CCN(C(=O)CN2C(=O)c3cccc4cccc(c34)C2=O)CC1,0.981 ± 0.061
12,Cc1cn([C@H]2C=C[C@@H](CO)O2)c(=O)[nH]c1=O [Prestw-1279],1.05 ± 0.13
13,CC1(C)CC(=O)c2sc(NC(=O)c3ccccc3)nc2C1,1.08 ± 0.12
14,COC(=O)C1=CN(C2CC2)C=C(C(=O)OC)C1c1ccccc1Cl,0.722 ± 0.07
15,CC1CC(C)CN(S(=O)(=O)CCCOc2ccc3c(c2)OCO3)C1 (stereo not given),1.04 ± 0.064
16,NC(=O)c1cn(Cc2c(F)cccc2F)nn1,0.951 ± 0.12
17,CCOC(=O)c1sc(NN=Cc2cccc(Cl)c2)nc1C,1.06 ± 0.059
18,COc1cc2c(Oc3ccc4[nH]c(C)cc4c3F)ncnc2cc1OCCCN1CCCC1,1.03 ± 0.052
19,CCCc1nn(C)c2c(=O)[nH]c(-c3cc(S(=O)(=O)N4CCN(C)CC4)ccc3OCC)nc12,1.03 ± 0.07
20,CC(C(=O)O)c1ccc(C(=O)c2cccs2)cc1 (stereo not given),1.08 ± 0.24
